# In all, about 1,100 compounds were measured (“Wnt reporter firefly/Renilla luciferase ratio relative to plate median”: median about 1.1, highest 2% from about 1.6 on). The sample holds the highest values, similar compounds and a random draw of the others, so the mix is not that of the screen.
# Tested on: HEK293T (UBE3A T485A transfected, BAR Wnt reporter)
# Assay: Wnt reporter firefly/Renilla luciferase ratio relative to plate median (fold (linear ratio)); higher = more Wnt/beta-catenin reporter activation
# Conditions: 24 h
# Outline: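 HEK293T cells carrying a transfected BAR firefly luciferase Wnt reporter, TK-Renilla and an expression plasmid were exposed to chemicals at 0.01–100 uM for 24 h, with dosing four hours after transfection. Readout used Dual-Glo luciferase. The firefly/Renilla ratio defined Wnt activity and raw Renilla defined cell health, each median-centred per plate. Figures are means of four biological replicates.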
smiles,measurement,setting,value
CCOC(N)=O [Urethane],Wnt reporter firefly/Renilla luciferase ratio,concentration: 0.1 uM,1.05
same,Wnt reporter firefly/Renilla luciferase ratio,concentration: 1 uM,0.955
same,Wnt reporter firefly/Renilla luciferase ratio,concentration: 10 uM,1.11
same,Wnt reporter firefly/Renilla luciferase ratio,concentration: 100 uM,1.3
Nc1ncn([C@@H]2O[C@H](CO)[C@@H](O)[C@H]2O)c(=O)n1 [5-azacytidine],Wnt reporter firefly/Renilla luciferase ratio,concentration: 0.01 uM,1.01
same,Wnt reporter firefly/Renilla luciferase ratio,concentration: 0.1 uM,1.52
same,Wnt reporter firefly/Renilla luciferase ratio,concentration: 1 uM,1.36
same,Wnt reporter firefly/Renilla luciferase ratio,concentration: 10 uM,0.213
same,Wnt reporter firefly/Renilla luciferase ratio,concentration: 100 uM,2.42
CC(C)c1cccc(C(C)C)c1N1C(=O)c2ccc(O)cc2C1=O,Wnt reporter firefly/Renilla luciferase ratio,concentration: 0.1 uM,1.19
same,Wnt reporter firefly/Renilla luciferase ratio,concentration: 1 uM,1.17
same,Wnt reporter firefly/Renilla luciferase ratio,concentration: 10 uM,0.259
CCSC(=O)N(CC(C)C)CC(C)C [Butylate],Wnt reporter firefly/Renilla luciferase ratio,concentration: 0.01 uM,1.05
same,Wnt reporter firefly/Renilla luciferase ratio,concentration: 0.1 uM,1.31
same,Wnt reporter firefly/Renilla luciferase ratio,concentration: 1 uM,1.21
same,Wnt reporter firefly/Renilla luciferase ratio,concentration: 10 uM,1.71
same,Wnt reporter firefly/Renilla luciferase ratio,concentration: 100 uM,0.486
CC(C(C)N1CC(=O)NC(=O)C1)N1CC(=O)NC(=O)C1 (stereo unspecified),Wnt reporter firefly/Renilla luciferase ratio,concentration: 0.01 uM,1.31
same,Wnt reporter firefly/Renilla luciferase ratio,concentration: 0.1 uM,1.88
same,Wnt reporter firefly/Renilla luciferase ratio,concentration: 1 uM,1.23
same,Wnt reporter firefly/Renilla luciferase ratio,concentration: 10 uM,1.33
same,Wnt reporter firefly/Renilla luciferase ratio,concentration: 100 uM,1.53
O=C(CCCN1CCC(O)(c2ccc(Cl)cc2)CC1)c1ccc(F)cc1 [Haloperidol],Wnt reporter firefly/Renilla luciferase ratio,concentration: 0.1 uM,1.01
same,Wnt reporter firefly/Renilla luciferase ratio,concentration: 1 uM,0.984
same,Wnt reporter firefly/Renilla luciferase ratio,concentration: 10 uM,0.916
same,Wnt reporter firefly/Renilla luciferase ratio,concentration: 100 uM,0.572
Sc1nc2ccccc2s1 [2-Mercaptobenzothiazole],Wnt reporter firefly/Renilla luciferase ratio,concentration: 0.1 uM,1.39
same,Wnt reporter firefly/Renilla luciferase ratio,concentration: 1 uM,1.62
same,Wnt reporter firefly/Renilla luciferase ratio,concentration: 10 uM,1.3
same,Wnt reporter firefly/Renilla luciferase ratio,concentration: 100 uM,1.69
C=C(C)C(=O)OCCC(F)(F)C(F)(F)C(F)(F)C(F)(F)C(F)(F)C(F)(F)F [Tridecafluorohexylethyl methacrylate],Wnt reporter firefly/Renilla luciferase ratio,concentration: 0.1 uM,1.03
same,Wnt reporter firefly/Renilla luciferase ratio,concentration: 1 uM,1.12
same,Wnt reporter firefly/Renilla luciferase ratio,concentration: 10 uM,1.06
same,Wnt reporter firefly/Renilla luciferase ratio,concentration: 100 uM,1.16
CCNc1cccc(C)c1 [N-Ethyl-3-methylaniline],Wnt reporter firefly/Renilla luciferase ratio,concentration: 0.1 uM,0.98
same,Wnt reporter firefly/Renilla luciferase ratio,concentration: 1 uM,1.05
same,Wnt reporter firefly/Renilla luciferase ratio,concentration: 10 uM,1.05
same,Wnt reporter firefly/Renilla luciferase ratio,concentration: 100 uM,1.54
CCCCOC(=O)CCCCC(=O)OCCCC [Dibutyl hexanedioate],Wnt reporter firefly/Renilla luciferase ratio,concentration: 0.1 uM,0.981
same,Wnt reporter firefly/Renilla luciferase ratio,concentration: 1 uM,0.969
same,Wnt reporter firefly/Renilla luciferase ratio,concentration: 10 uM,1
same,Wnt reporter firefly/Renilla luciferase ratio,concentration: 100 uM,1.08
N#C[C@@H]1CC(F)(F)CN1C(=O)CNC1CC2CCC(C1)N2c1ncccn1 (stereo partly specified),Wnt reporter firefly/Renilla luciferase ratio,concentration: 0.1 uM,0.985
same,Wnt reporter firefly/Renilla luciferase ratio,concentration: 1 uM,0.923
same,Wnt reporter firefly/Renilla luciferase ratio,concentration: 10 uM,0.937
same,Wnt reporter firefly/Renilla luciferase ratio,concentration: 100 uM,0.82
CN1C(=O)N(c2ccccc2Br)Cc2cnc(Nc3ccc4c(c3)OCC(CO)O4)nc21 (stereo unspecified),Wnt reporter firefly/Renilla luciferase ratio,concentration: 0.1 uM,0.694
same,Wnt reporter firefly/Renilla luciferase ratio,concentration: 1 uM,0.73
same,Wnt reporter firefly/Renilla luciferase ratio,concentration: 10 uM,1.19
CC(=O)O [Acetic acid],Wnt reporter firefly/Renilla luciferase ratio,concentration: 0.1 uM,1.13
same,Wnt reporter firefly/Renilla luciferase ratio,concentration: 1 uM,1.09
same,Wnt reporter firefly/Renilla luciferase ratio,concentration: 10 uM,1.46
same,Wnt reporter firefly/Renilla luciferase ratio,concentration: 100 uM,1.17
CC(C)COC(=O)CCCCC(=O)OCC(C)C [Diisobutyl adipate],Wnt reporter firefly/Renilla luciferase ratio,concentration: 0.1 uM,1.11
same,Wnt reporter firefly/Renilla luciferase ratio,concentration: 1 uM,1.15
same,Wnt reporter firefly/Renilla luciferase ratio,concentration: 10 uM,1.28
same,Wnt reporter firefly/Renilla luciferase ratio,concentration: 100 uM,1.44
CCCN(CCC)c1c([N+](=O)[O-])cc(C(F)(F)F)c(N)c1[N+](=O)[O-] [Prodiamine],Wnt reporter firefly/Renilla luciferase ratio,concentration: 0.01 uM,1.16
same,Wnt reporter firefly/Renilla luciferase ratio,concentration: 0.1 uM,1.47
same,Wnt reporter firefly/Renilla luciferase ratio,concentration: 1 uM,1.2
same,Wnt reporter firefly/Renilla luciferase ratio,concentration: 10 uM,1.2
same,Wnt reporter firefly/Renilla luciferase ratio,concentration: 100 uM,1.29
CNC(=O)[C@H]1O[C@@H](n2cnc3c(NCc4cc(Cl)ccc4OCc4cc(C)no4)ncnc32)[C@H](O)[C@@H]1N,Wnt reporter firefly/Renilla luciferase ratio,concentration: 0.1 uM,0.941
same,Wnt reporter firefly/Renilla luciferase ratio,concentration: 1 uM,1.17
same,Wnt reporter firefly/Renilla luciferase ratio,concentration: 10 uM,1.13
same,Wnt reporter firefly/Renilla luciferase ratio,concentration: 100 uM,1.06

# Source: the supplement of paper PMC9254222
